These results are taken from PubChem BioAssay (NCI).

This is part of a sample that, as a whole, favours compounds with a hit. Of some 83,000 tested, about 20% had one in any assay.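 Cells were grown in 96-well plates and exposed to the test compound at a single concentration for 48 hours; results are reported as percent growth, with values below 10 considered active.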 Unmarked numbers belong to inactive results. Activity calls are given as the source filed them.

Some test systems named below: HCT-15 colon; HT29 colon; SNB-75 CNS; SNB-19 CNS; U251 CNS; SK-MEL-5 melanoma; UACC-62 melanoma; LOX IMVI melanoma; SK-MEL-28 melanoma; PC-3 prostate.
Common to all, as to assay: NCI-60 one-dose screen, 48 h (100 = growth as untreated, 0 = no growth, -100 = all killed)
Details in all cases: 10 µM unless noted

For the compound `C[C@@H]1CCC2=C(CCC[C@]2(C)C(=O)O)[C@@]1(C)CCc1ccoc1`, the growth in the assay on HCT-15 colon was 102%; in the assay on HT29 colon it was 86.9%; with SNB-75 CNS, 95.7%; with SNB-19 CNS, 92.9%; in the assay on U251 CNS it was 85.4%; with SK-MEL-5 melanoma, 95.4%. In addition, the growth was 85.3% with UACC-62 melanoma, 98.4% in the assay with LOX IMVI melanoma and 115% in the assay with SK-MEL-28 melanoma.
Consider `CN(C)C(=O)c1cc2cnc(Nc3ccc(-c4csc5c(=O)cc(N6CCNCC6)oc45)cc3)nc2n1C1CCCC1`, for which the growth in the assay with HCT-15 colon was 19.9%; in the assay with HT29 colon, -15.1% (active); with SNB-75 CNS it was 20.5%; with SNB-19 CNS, 24.9%; in the assay on PC-3 prostate, 10%; with SK-MEL-5 melanoma, 28.5%. Moreover, the growth in the assay on UACC-62 melanoma is 24.6%; with LOX IMVI melanoma, -62.9% (active); in the assay on SK-MEL-28 melanoma, 40.7%.
For the compound `COc1cc(C2C(C(=O)c3cccs3)=C(O)C(=O)N2CCN2CCOCC2)cc(OC)c1OC` (stereo unspecified), the growth with HCT-15 colon was 102%; with HT29 colon it was 103%; with SNB-75 CNS, 91.6%; with SNB-19 CNS, 103%; with U251 CNS, 94.7%; in the assay with PC-3 prostate, 95.4%. The growth was 96.1% in the assay on SK-MEL-5 melanoma, 106% in the assay with UACC-62 melanoma and 104% with SK-MEL-28 melanoma.
Regarding `COc1ccc(-c2cnoc2-c2cc(OC)c3c(c2)OCCO3)cc1`, the growth is 4.48% (active) in the assay with HCT-15 colon; 1.26% (active) with HT29 colon; 13.2% with SNB-75 CNS; 29.5% with SNB-19 CNS; -17% (active) with U251 CNS; -27.8% (active) in the assay on SK-MEL-5 melanoma. The growth in the assay with UACC-62 melanoma was 13.4%; in the assay with LOX IMVI melanoma, 17.4%; in the assay on SK-MEL-28 melanoma, 50.9%.
Turning to `COc1ccccc1-c1ccc2c(N)c(C(=O)c3ccc4c(c3)OCO4)sc2n1`, the growth was 38.8% in the assay with HCT-15 colon; 47% in the assay on HT29 colon; 85.1% in the assay on SNB-75 CNS; 82.1% with SNB-19 CNS; 63.7% with U251 CNS; 56.6% with SK-MEL-5 melanoma. Besides, the growth is 42% in the assay with UACC-62 melanoma, 58% in the assay with LOX IMVI melanoma and 71.3% with SK-MEL-28 melanoma.
Consider `O=C(/C=C/c1cccc(Br)c1)c1ccccc1`, for which the growth is 76.6% with HCT-15 colon; 67.9% with HT29 colon; 88.4% with SNB-75 CNS; 96% with SNB-19 CNS; 68.1% with PC-3 prostate; 92.3% in the assay with SK-MEL-5 melanoma. Besides, the growth in the assay on UACC-62 melanoma is 92.6%; with LOX IMVI melanoma it was 78.2%; with SK-MEL-28 melanoma it was 100%.
For `C=C1CCC2C3(C)COC(c4ccc(SC)cc4)OC3CCC2(C)C1C/C=C1/C(=O)OCC1O` (stereo unspecified), the growth with HCT-15 colon is 68.7%; in the assay with HT29 colon, 34.4%; in the assay on SNB-75 CNS, 73%; with SNB-19 CNS it was 109%; with U251 CNS, 60.7%; with PC-3 prostate, 57.6%. Moreover, the results for the growth with SK-MEL-5 melanoma, in the assay with UACC-62 melanoma and in the assay on SK-MEL-28 melanoma were 65.3%, 66.3% and 104%, respectively.
As to `O=C(Nc1cccc2[nH]c(C(F)(F)F)nc12)c1ccc(Br)cc1F`, the growth in the assay with HCT-15 colon is 28.5%; in the assay on HT29 colon, 61.9%; with SNB-75 CNS it was 60.8%; in the assay with SNB-19 CNS, 29.7%; with U251 CNS it was 18.9%; in the assay on SK-MEL-5 melanoma, -32.8% (active). For the same compound, the growth with UACC-62 melanoma was -1.06% (active); with LOX IMVI melanoma, 35.9%; with SK-MEL-28 melanoma, 62.9%.
As for `N#CC1=C(N)Oc2c(ccc3ccccc23)C1c1cccs1` (stereo unspecified), the growth in the assay with HCT-15 colon is 13.5%; in the assay with HT29 colon it was 5.33% (active); in the assay with SNB-75 CNS, 4.67% (active); with SNB-19 CNS, 49.7%; with U251 CNS it was 13.3%; in the assay with PC-3 prostate, 22.5%. Moreover, the growth in the assay with SK-MEL-5 melanoma is -35.9% (active); in the assay with UACC-62 melanoma, 29.3%; with SK-MEL-28 melanoma, 41.1%.
As for `COc1ccc(-n2c(C)nc3c(c(C)nn3-c3ccccc3)c2=O)cc1`, the growth was 7.97% (active) with HCT-15 colon; -15.6% (active) with HT29 colon; 26.7% in the assay on SNB-75 CNS; 60.7% in the assay with SNB-19 CNS; 26.7% with PC-3 prostate; -17.1% (active) in the assay on SK-MEL-5 melanoma. In addition, the growth is 51.6% in the assay with UACC-62 melanoma, 16.6% in the assay with LOX IMVI melanoma and 67.4% in the assay on SK-MEL-28 melanoma.
Turning to `CCCNc1nc(SC)nc(-c2cccc(N)c2)c1C#N`, the growth in the assay with HCT-15 colon is 102%; in the assay with HT29 colon, 116%; in the assay on SNB-75 CNS, 54.5%; with SNB-19 CNS it was 91.6%; in the assay with PC-3 prostate, 93.6%; in the assay with SK-MEL-5 melanoma, 97.2%. Further, the growth in the assay on UACC-62 melanoma is 89.4%; with LOX IMVI melanoma it was 94.1%; in the assay on SK-MEL-28 melanoma it was 121%.
Consider `Cc1cc(Nc2nc(-c3cccnc3)nc3ccccc23)n[nH]1`, for which the growth in the assay on HCT-15 colon was 29.7%; with HT29 colon, 23.4%; with SNB-75 CNS, -32.9% (active); in the assay on SNB-19 CNS it was 77.6%; in the assay with PC-3 prostate, 58.7%; with SK-MEL-5 melanoma it was 73.8%. The growth in the assay with UACC-62 melanoma was 49.3%; with LOX IMVI melanoma it was 20.1%; in the assay with SK-MEL-28 melanoma it was 50.5%.
In the case of `COc1cc(NCCCCN=C(N)N)c2ncccc2c1`, the growth was 99.9% in the assay with HCT-15 colon; 79.6% in the assay with HT29 colon; 48.6% with SNB-75 CNS; 81.2% with SNB-19 CNS; 48.7% in the assay with U251 CNS; 89.2% with SK-MEL-5 melanoma. In addition, the growth in the assay on UACC-62 melanoma was 87.9%; with LOX IMVI melanoma, 101%; in the assay with SK-MEL-28 melanoma it was 98.9%.
For `COc1ccc(CN(c2ccc(C)cc2)C2OC(=O)c3ccccc32)cc1OC` (stereo unspecified), the growth with HCT-15 colon was 96.3%; in the assay with HT29 colon, 97.9%; in the assay on SNB-75 CNS, 90.3%; in the assay on SNB-19 CNS, 96.5%; with U251 CNS it was 86.3%; in the assay with PC-3 prostate, 90.6%. Moreover, the growth with SK-MEL-5 melanoma was 94.7%; in the assay with UACC-62 melanoma, 94.9%; in the assay with SK-MEL-28 melanoma, 108%.
